Holding throughout (assay): yeast three-hybrid, YBZ-1, SC-Leu-His + 0.5 mM 3-AT, 4 days
Common to all, as to settings: tags: N-Gal4 AD-HA kept; label: inside an RPR1-promoter hybrid RNA with tandem MS2 sites; ssRNA

Test [1] concerns the target PUM1 PUF domain R5-GRR (Homo sapiens, UniProt Q14671 828-1176, C1007G;Q1011R). In a few lines: (§1)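 Matching RNA elements and Pumilio-1 PUF domain libraries, randomized at the three base-contacting residues of every repeat, were co-expressed from a centromeric plasmid in strain YBZ-1 (LexA–MS2 coat fusion, HIS3 reporter). The repeat regions were PCR-amplified and Illumina-sequenced from cells grown four days on SC-Leu (input) or SC-Leu-His + 0.5 mM 3-AT (selection). The interaction score is the log change in variant frequency from input to selection. It is computed in log2, with a pseudocount of 1 for absent variants.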

The target in test [2] is PUM1 PUF domain R5-PFL (Homo sapiens, UniProt Q14671 828-1176, C1007P;R1008F;Q1011L). The procedure, abridged: as §1
In test [3] the target is PUM1 PUF domain R5-WHS (Homo sapiens, UniProt Q14671 828-1176, C1007W;R1008H;Q1011S). The procedure, abridged: as §1
Test [4] deals with PUM1 PUF domain R4-QWP (Homo sapiens, UniProt Q14671 828-1176, N971Q;H972W;Q975P). In a few lines: as §1
The target in test [5] is PUM1 PUF domain R4-GRS (Homo sapiens, UniProt Q14671 828-1176, N971G;H972R;Q975S). The procedure, abridged:
as §1

Test [6] deals with PUM1 PUF domain R3-FFV (Homo sapiens, UniProt Q14671 828-1176, C935F;R936F;Q939V). The procedure, abridged:
as §1

For test [7], the target named is PUM1 PUF domain R5-TVD (Homo sapiens, UniProt Q14671 828-1176, C1007T;R1008V;Q1011D). The procedure, abridged:
as §1

Test [8] concerns the target PUM1 PUF domain R3-VRD (Homo sapiens, UniProt Q14671 828-1176, C935V;Q939D). The procedure, abridged:
as §1

For test [9], the target named is PUM1 PUF domain R8-KYW (Homo sapiens, UniProt Q14671 828-1176, N1122K;Q1126W). The procedure, abridged:
as §1

The target in test [10] is PUM1 PUF domain R4-GRR (Homo sapiens, UniProt Q14671 828-1176, N971G;H972R;Q975R). The procedure, abridged: as §1
Test [11] addresses PUM1 PUF domain R4-SFR (Homo sapiens, UniProt Q14671 828-1176, N971S;H972F;Q975R). In a few lines: as §1
The target in test [12] is PUM1 PUF domain R1-GKR (Homo sapiens, UniProt Q14671 828-1176, S863G;R864K;Q867R). In a few lines:
as §1

Test [13] deals with PUM1 PUF domain R1-KDT (Homo sapiens, UniProt Q14671 828-1176, S863K;R864D;Q867T). The procedure, abridged:
as §1

The target of test [14] is PUM1 PUF domain R1-MRR (Homo sapiens, UniProt Q14671 828-1176, S863M;Q867R). In a few lines:
as §1

In test [15] the target is PUM1 PUF domain R1-RIE (Homo sapiens, UniProt Q14671 828-1176, S863R;R864I;Q867E). In a few lines: as §1
For test [16], the target named is PUM1 PUF domain R2-GWW (Homo sapiens, UniProt Q14671 828-1176, N899G;Y900W;Q903W). The procedure, abridged:
as §1

Test [17] has as its target PUM1 PUF domain R2-PVM (Homo sapiens, UniProt Q14671 828-1176, N899P;Y900V;Q903M). In a few lines:
as §1

The target of test [18] is PUM1 PUF domain R5-SAC (Homo sapiens, UniProt Q14671 828-1176, C1007S;R1008A;Q1011C). In a few lines: as §1
The target in test [19] is PUM1 PUF domain R2-VYE (Homo sapiens, UniProt Q14671 828-1176, N899V;Q903E). The procedure, abridged: as §1
For test [20], the target named is T1, PUM1 PUF domain R6-VYN (Homo sapiens, UniProt Q14671 828-1176, N1043V;Q1047N).
T1 sequence: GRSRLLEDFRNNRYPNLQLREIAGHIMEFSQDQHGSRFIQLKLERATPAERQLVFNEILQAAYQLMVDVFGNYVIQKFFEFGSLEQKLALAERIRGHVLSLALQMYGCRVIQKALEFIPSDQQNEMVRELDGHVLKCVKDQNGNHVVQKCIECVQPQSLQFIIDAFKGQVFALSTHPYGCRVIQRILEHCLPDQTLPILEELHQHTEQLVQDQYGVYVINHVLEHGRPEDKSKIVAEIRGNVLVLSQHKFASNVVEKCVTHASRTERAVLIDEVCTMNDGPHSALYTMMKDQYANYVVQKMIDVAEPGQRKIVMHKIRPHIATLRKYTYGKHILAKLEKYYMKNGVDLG
In a few lines:
as §1

With “GGCUAGAACUAGUGGAUCCCCCGGCGCCCGGCGGCUCGAGCCCGGGUAAGUGUUAAUAGUCUGCAUGCCGCCGGGCGCCAUGCCUGCAGGUCGACUCUAGAAAACAUG”, the binding signal in [1] was 0.43 log2 enrichment (interaction score); in test [2] it was 4.31 log2 enrichment (interaction score); in test [3], 4.68 log2 enrichment (interaction score).

For the sequence “GGCUAGAACUAGUGGAUCCCCCGGCGCCCGGCGGCUCGAGCCCGGGUAAGUGUAUAUAGUCUGCAUGCCGCCGGGCGCCAUGCCUGCAGGUCGACUCUAGAAAACAUG”, the binding signal in [4] is 5.65 log2 enrichment (interaction score); in test [5] it was 2.08 log2 enrichment (interaction score).

As to “GGCUAGAACUAGUGGAUCCCCCGGCGCCCGGCGGCUCGAGCCCGGGUAAGUGUAAGUAGUCUGCAUGCCGCCGGGCGCCAUGCCUGCAGGUCGACUCUAGAAAACAUG”, the binding signal in test [6] was 6.72 log2 enrichment (interaction score).

On to “GGCUAGAACUAGUGGAUCCCCCGGCGCCCGGCGGCUCGAGCCCGGGUAAGUGUCAAUAGUCUGCAUGCCGCCGGGCGCCAUGCCUGCAGGUCGACUCUAGAAAACAUG”, for which the results for the binding signal in test [1] and in test [7] were 5.4 log2 enrichment (interaction score) and 3.26 log2 enrichment (interaction score), respectively.

In the case of “GGCUAGAACUAGUGGAUCCCCCGGCGCCCGGCGGCUCGAGCCCGGGUAAGUGUAAAUAGUCUGCAUGCCGCCGGGCGCCAUGCCUGCAGGUCGACUCUAGAAAACAUG”, the binding signal in [1] is 0.47 log2 enrichment (interaction score); in test [8] it was 4.68 log2 enrichment (interaction score); in test [9], 5.55 log2 enrichment (interaction score); in test [5], 4.09 log2 enrichment (interaction score); in test [3] it was 1.16 log2 enrichment (interaction score); in [7], 0.28 log2 enrichment (interaction score).

As to “GGCUAGAACUAGUGGAUCCCCCGGCGCCCGGCGGCUCGAGCCCGGGUAAGUGUACAUAGUCUGCAUGCCGCCGGGCGCCAUGCCUGCAGGUCGACUCUAGAAAACAUG”, the binding signal in [10] was 2.98 log2 enrichment (interaction score); in test [11], 4.24 log2 enrichment (interaction score).

Regarding “GGCUAGAACUAGUGGAUCCCCCGGCGCCCGGCGGCUCGAGCCCGGGUAAGUGUAAUUAGUCUGCAUGCCGCCGGGCGCCAUGCCUGCAGGUCGACUCUAGAAAACAUG”, the binding signal in test [6] is 1.62 log2 enrichment (interaction score).

In the case of “GGCUAGAACUAGUGGAUCCCCCGGCGCCCGGCGGCUCGAGCCCGGGUAAGUGUAAAUUGUCUGCAUGCCGCCGGGCGCCAUGCCUGCAGGUCGACUCUAGAAAACAUG”, the binding signal in [12] is 3.4 log2 enrichment (interaction score); in test [13] it was 5.43 log2 enrichment (interaction score); in test [14], 5.53 log2 enrichment (interaction score); in test [15], 2.99 log2 enrichment (interaction score).

“GGCUAGAACUAGUGGAUCCCCCGGCGCCCGGCGGCUCGAGCCCGGGUAAGUGUAAAUCGUCUGCAUGCCGCCGGGCGCCAUGCCUGCAGGUCGACUCUAGAAAACAUG”: the binding signal in test [12] is 3.4 log2 enrichment (interaction score); in test [13], 0.73 log2 enrichment (interaction score); in test [14], 2.6 log2 enrichment (interaction score).

For “GGCUAGAACUAGUGGAUCCCCCGGCGCCCGGCGGCUCGAGCCCGGGUAAGUGUAAAGAGUCUGCAUGCCGCCGGGCGCCAUGCCUGCAGGUCGACUCUAGAAAACAUG”, the binding signal in test [16] is 0.92 log2 enrichment (interaction score); in [17] it was 2.58 log2 enrichment (interaction score).

Turning to “GGCUAGAACUAGUGGAUCCCCCGGCGCCCGGCGGCUCGAGCCCGGGUAAGUGUGAAUAGUCUGCAUGCCGCCGGGCGCCAUGCCUGCAGGUCGACUCUAGAAAACAUG”, the binding signal in [18] was 3.04 log2 enrichment (interaction score).

As to “GGCUAGAACUAGUGGAUCCCCCGGCGCCCGGCGGCUCGAGCCCGGGUAAGUGUAAAAAGUCUGCAUGCCGCCGGGCGCCAUGCCUGCAGGUCGACUCUAGAAAACAUG”, the values for the binding signal in test [16] and in test [19] were 4.69 log2 enrichment (interaction score) and 2.23 log2 enrichment (interaction score), respectively.

Consider “GGCUAGAACUAGUGGAUCCCCCGGCGCCCGGCGGCUCGAGCCCGGGUAAGUGAAAAUAGUCUGCAUGCCGCCGGGCGCCAUGCCUGCAGGUCGACUCUAGAAAACAUG”, for which the binding signal in test [20] was 6.4 log2 enrichment (interaction score).

These data come from PMC8384837, “Expanding the binding specificity for RNA recognition by a PUF domain”.
